Pf Dd2 inh: blocks in vitro growth of P. falciparum Dd2; Potency, µM (doses to about 28.9 µM), for inactives: top-dose activity, negative = inhibition, usual class: inhibitors; P. falciparum Dd2 growth, SYBR Green, 72 h; actives 4.3% (n = 120,000); active means well fitted inhibition curve with a large enough effect;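 further: plate controls were DMSO vehicle for no effect and reference drug for full effect; nearly all actives have a fitted effect of over 65% in size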
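Readout: SYBR Green fluorescence, 485 nm excitation, 535 nm emission, after ~16 h lysis at 37C. Before that, Dd2-infected red cells (2.5% hematocrit) grew 72 h with compound, 29 uM top final concentration.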
The depositor's hits bear a star; i = inactive; [ ] = another dose, or the depositor's remark. This excerpt belongs to a sample that is enriched for hits. Potency means the concentration at half of the fitted maximal effect.

SMILES	Pf Dd2 inh
NCCc1cccc(CN2CCC(Oc3cccc(F)c3)CC2)c1	10µM*
CCC(C)NC(=O)C1CCN(C(=O)c2nnn3c2COC(c2ccc(C)cc2)C3)CC1 (stereo unspecified)	i
Cc1cnc(C2CC2)n1C1CCN(C(=O)NC(C)C)CC1	-14%
CN(Cc1cnccn1)C(=O)C1CCCN(C2CCN(C(=O)C3CC3)CC2)C1 (stereo unspecified)	4%
O=C(c1c(F)cccc1F)N1C[C@@H](CO)[C@H](c2nc(C3CC3)no2)C1	i
Cc1cccc(OCC(=O)Nc2c(C(=O)Nc3ccc(F)cc3)oc3ccccc23)c1	29%
CC(=O)NC1(C)CCCN(c2ccc(Oc3ccccc3)cc2)C1 (stereo unspecified)	18%[44.1 µM]
Cc1ccccc1NC(=O)CSc1nc2ccc(NC(=O)c3cccs3)cc2s1	i
Cn1cnc(C(=O)N2CCCCCCNC(=O)[C@@H]3CCCC[C@@H]32)c1	10%
CN(Cc1n[nH]c2c1CCCC2)C(=O)c1ccc(CCC(C)(C)O)cc1	-14%
O=C1CC(C(=O)O)C2(CCN(C(=O)c3ccc4c(c3)OCO4)CC2)N1 (stereo unspecified)	5%
CCN(CC)C(=O)c1cc2c(s1)CCC(C(=O)NCc1cccnc1)C2 (stereo unspecified)	27%
Cc1ccc(C(=O)N2CCC3(CC2)CC(=O)c2ccc(Cl)cc2O3)cc1	-3%
CN(C)[C@@H]1CN(C2CCSCC2)CC[C@@H]1CNC(=O)C1CC1	-21%
COCc1cc(C[C@H]2CNCC[C@H]2CC(=O)NCc2ccc(OC)c(OC)c2)no1	-8%[44.1 µM]
c1cncc(-c2ccnc(NCCCN3CCCc4ccccc43)n2)c1	11µM*
O=C1NCc2ccccc2CC12CCN(Cc1ccncc1Cl)C2 (stereo unspecified)	10%
COc1ccc(-c2cc([C@H]3CN4CC[C@H]3C[C@@H]4CNC(=O)NCc3ccccc3)n(C)n2)cc1	-13%
c1nc(-c2cc(NC3CCNCC3)nc3[nH]ccc23)c2sccc2n1	i
Cc1cn2nnc(C(=O)NCC3CCCCC3)c2c(=O)[nH]1	6.3µM*
O=C1CCN(C(=O)[C@@H]2CCCN2C(=O)c2ccoc2)CCCCCCN1	9%
O=C([C@H]1C[C@@H](F)CN1C(=O)c1ccc(Cl)cc1)N1CCOCC1	41%
CN(C)c1cccc(C(=O)Nc2nc3ccc(S(=O)(=O)N4CCCC4)cc3s2)c1	13µM*
O=C(NC1CCN(c2cc(-c3cccs3)[nH]n2)C1)c1ccc(F)cc1Cl (stereo unspecified)	i
COc1cc(C2Nc3ccccc3-c3cc(C)nn32)ccc1O (stereo unspecified)	1%
SMILES	Pf Dd2 inh
O=C1Nc2ccccc2CC12CCN(Cc1ccccc1)CC2	3.5µM*
O=C1Nc2ccccc2CC12CCN(Cc1ccccn1)C2 (stereo unspecified)	-2%[44.1 µM]
COc1cc(OC)c(OC)cc1CN1CCC(C)(c2noc(C3CCOCC3)n2)CC1	-11%
CC(=O)N1CCC2(CC1)CC(=O)N(c1ccccc1)c1ccccc1O2	-8%
O=C1Nc2ccccc2CC12CCCN(Cc1ccc(C(F)(F)F)cc1)C2 (stereo unspecified)	-5%
O=C(Cc1c[nH]c2ncc(-c3cccc(Cl)c3)cc12)NCc1cccnc1	4.5µM*
O=C(c1cccc(F)c1)N1CCC(Oc2ccccc2-c2nc(C3CCOCC3)no2)C1 (stereo unspecified)	-2%
CCNC(=O)CN1CN(c2ccccc2)C2(CCN(C(=O)NC34CC5CC(CC(C5)C3)C4)CC2)C1=O	0%
Cc1ccc(NC(=O)N2CCC3(CC2)CC(Cc2nc(-c4ccccc4)no2)CCO3)cc1C (stereo unspecified)	8.9µM*
COC(=O)c1sc(-c2ccccc2)cc1NC(=O)c1cccc(Cl)c1	451%[5.79 µM]
COc1ccccc1CNC(=O)c1c(OC)cc(=O)n2c1CCCC2	i
CC(C)C[C@@H](NC(=O)C1=C[C@@H](NS(=O)(=O)c2cccc(C(F)(F)F)c2)[C@@H](O)[C@H](O)C1)C(N)=O	-2%
CNC(=O)CCC[C@@H]1[C@H]2CCCN3CCC[C@@H](CN1C(=O)NCCc1ccccc1)[C@@H]23	14%
COc1ccc2c(c1)C1(CCN(C(=O)CCc3ccccc3)C1)C(=O)N2C (stereo unspecified)	-2%
COCC(=O)NC[C@@H]1C=C(C)[C@H](Cc2nc3ccc(F)cc3[nH]2)C[C@H]1C(C)C	13µM*
N[C@H]1CN(C(=O)C2CCN(C(=O)c3ccccn3)CC2)C[C@@H]1C1CC1	-14%
Cc1ccc(CNC(=O)N2CCC(Cc3nc(-c4ccncc4)n[nH]3)CC2)cc1	-10%
CN(Cc1cccc(C(F)(F)F)c1)C(=O)c1ccc(F)cc1	11µM*
Cc1cccc(CN2CCN(Cc3nc(-c4ccco4)oc3C)C(C)C2=O)c1 (stereo unspecified)	13µM*
CC(C)N[C@H]1C[C@@H](Cc2cc(CCO)on2)C1(C)C	-9%[44.1 µM]
CCCCOC(=O)c1ccc(Nc2nnc(-n3nc(C)cc3C)c3ccccc23)cc1	-10%
CCN1c2cc(C(=O)Nc3ccc(N4CCOCC4)cc3)ccc2C(=O)N2CCCCC21 (stereo unspecified)	i
Cc1ccc(C2=Nc3ccccc3N(CC(=O)NCc3ccc(F)cc3)C(=O)C2)cc1C	-17%
CCNC(=O)N[C@H]1C[C@@H](Cc2cc(-c3ccccc3)on2)C1(C)C	-16%[44.1 µM]
CCOC(=O)C1=CN(CC(=O)Nc2cccc(C)c2C)S(=O)(=O)N=C1C	33%
SMILES	Pf Dd2 inh
Cc1nocc1C(=O)N1C[C@@H](CO)[C@H](c2ccccn2)C1	7%
Cc1ccc(S(=O)(=O)c2cn(Cc3ccccc3)c3cc(N4CCCC4)c(F)cc3c2=O)cc1C	10µM*
Cc1cc(C)n(CCC(=O)N2CCC(Cc3nc(-c4ccccc4)n[nH]3)CC2)n1	i
Clc1ccc(CNc2ncncc2-c2nc(-c3ccccc3)no2)cc1	0%
N[C@H]1CN(C(=O)c2ccccc2Oc2ccccc2)C[C@@H]1C1CC1	6.3µM*
OCC1(CN2CCCC2)CCN(Cc2cnn(-c3ccccc3)c2)CC1	i
CC(=O)c1c(C)nn(C(C)CC(=O)NCc2cc3n(n2)CCNC3)c1C (stereo unspecified)	-3%
Cn1cc(-c2ccncc2)cc1C(=O)NCc1ccc(Cl)cc1	-23%
CCc1ccc(NC(=O)C2CCCN(S(=O)(=O)c3ccc(F)cc3)C2)cc1 (stereo unspecified)	4%
COc1ccc(CN2CCC(CO)(CN3CCCC3)CC2)cc1OC	-14%
CN(C)c1ccc(CN2CCC3(C2)NC(=O)c2ccccc2O3)cc1 (stereo unspecified)	i
NC(=O)CNC(=O)c1cc2c(s1)CCN(C(=O)c1ccc(Cl)cc1)C2	i
O=C1NCC2(CCN([S+](=O)([O-])c3cccs3)CC2)Oc2ccccc21	-17%
COc1ccc(Cn2c(C(=O)O)c(CNC3CCCC3)c3ccc(OC)cc32)cc1	-22%
Cc1cn2nc(C(=O)N3CCC(NC(=O)Cc4ccc(Cl)cc4)CC3)cc2c(=O)[nH]1	2.5µM*

Compound activity as filed in PubChem BioAssay.
